Shown are actives, neighbours in structure and some others; about 4.6% of the full set was active somewhere.
GRIN3A LBD mod = modulators (binders) of human NR3A ligand-binding domain; NR3A LBD differential scanning fluorimetry, Tm shift; 0% = protein alone, 100% = glycine-bound protein; Tm shift relative to glycine control, % at 25 µM; hit rate 2.5% among 340,000; AID 1259313;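 active means melting temperature shift of at least 10% of the positive control shift, at one fixed dose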
ADAM17 inh = inhibits human ADAM17; P78536; recombinant ADAM17, EDANS/DABCYL FRET peptide cleavage; inhibition, % at 6.95 µM; hit rate 0.83% among 370,000;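 active means inhibition above the mean of compounds lying between control limits plus 3 SD, set per campaign, cut at about 8.5% in these data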;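 further: 0% = DMSO-only wells as the low control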
proKLK7 act = activators of human kallikrein-7 zymogen; activation, % at 7 µM; hit rate 0.9% among 370,000; purified proKLK7, EDANS-DABCYL substrate fluorescence; 100% is mature enzyme control, 0% vehicle;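 active means activation above the mean of all tested compounds plus 3 SD, computed per campaign excluding outliers beyond control limits, cut at about 13% in these data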
FAS-TE inh = blocks the thioesterase domain of human fatty acid synthase; P49327; inhibition, % at 15 µM; recombinant FAS-TE, OMFH fluorogenic substrate, fluorescence endpoint; hit rate 0.67% among 360,000;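 active means compounds whose normalised, plate-corrected inhibition of enzyme fluorescence in the single-dose primary screen is 50% or more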;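 further: 0% = DMSO with enzyme and 100% = substrate without enzyme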
ADAM10 inh = ADAM10 inhibition, QFRET primary screen; hit rate 0.62% among 370,000; AID 720582; recombinant ADAM10, EDANS/DABCYL FRET peptide cleavage, 3 h; inhibition, % at 7 µM;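 active means inhibition above a per-campaign cutoff equal to the mean of compounds falling between control-based bounds plus 3 SD, cut at about 20% in these data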;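 further: 0% = DMSO wells while the 100% control is not disclosed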
ADAM10 ctr = inhibits human ADAM10 in ADAM17 exosite counter-screen. shares compounds with ADAM17 inh. recombinant ADAM10, EDANS/DABCYL FRET peptide cleavage, 3 h. inhibition, % at 6.95 µM. hit rate 47% among 2,900. AID 743256;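 active means mean inhibition over the triplicate runs exceeds the activity threshold set in the earlier primary screen, cut at about 20% in these data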;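 further: 0% = DMSO wells and 100% = marimastat wells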
ADAM17 confirm = human ADAM17 inhibition, confirmation. shares compounds with ADAM17 inh. recombinant ADAM17, EDANS/DABCYL QFRET peptide cleavage. inhibition, % at 6.95 µM. hit rate 65% among 2,900;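 active means mean inhibition across replicates above the hit cutoff set in the primary screen, cut at about 8.5% in these data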;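 further: 0% = DMSO wells and 100% = marimastat wells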
* marks the source's active call; other numbers are inactive results; x = not tested or not shown.

SMILES	GRIN3A LBD mod	ADAM17 inh	proKLK7 act	FAS-TE inh	ADAM10 inh	ADAM10 ctr	ADAM17 confirm
CCCOC(=O)c1ccc(Oc2c(-c3ccc(OCC)cc3O)n[nH]c2C)cc1	30.5*	9.8*	-0.4	-24.0	19.0	24.4*	14.8*
O=[N+]([O-])c1ccc2c(c1)/C(=N\O)c1ccccc1-2	-3.3	-0.6	0.3	-30.0	0.4	x	x
Cc1cccc(C)c1-n1nnnc1C(c1ccccc1)N1CCN(C/C=C/c2ccccc2)CC1 (stereo not given)	x	9.4*	0.8	21.7	14.2	10.5	10.5*
CCCOc1ccc(CC(=O)NNC(=S)Nc2ccccc2)cc1Br	18.5*	12.4*	0.2	-3.5	13.1	10.3	8.6
COc1cccc(NC(=O)CSc2nncn2N)c1	2.6	9.7*	0.9	-10.4	11.1	9.4	8.6
CSC1=NSC2=NC(=O)/C(=C\c3ccc(OC(=O)c4ccco4)cc3)C(=N)N12	1.1	-2.4	-0.3	-2.9	-12.7	x	x
CC(=O)Nc1ccc(C(=O)Nc2cc(C(F)(F)F)ccc2-n2cnc3ccccc32)cc1	-2.9	-1.6	0.6	-1.1	5.8	x	x
O=C(NCCN1CCC(Cc2ccccc2)CC1)C1CCCN(S(=O)(=O)c2ccccc2)C1 (stereo not given)	x	0.6	0.2	x	1.1	x	x
O=C(N[C@H]1CC[C@@H]2SC[C@@H](C(=O)O)N2C1=O)OCC1c2ccccc2-c2ccccc21	x	2.6	-0.2	x	7.8	x	x
COC(=O)C1=C(C)N(C)C(=NCc2ccccc2)NC1CCc1ccccc1 (stereo not given)	x	-4.7	0.7	x	-7.5	x	x
COc1ccc(C(=O)NCC2CCN(C(=O)C(=O)c3cccs3)CC2)cc1	x	-3.6	0.0	x	-2.5	x	x
COc1ccc(C=NNC(=O)c2cc(-c3ccc(C)c(C)c3)n[nH]2)cc1OCc1ccccc1	x	-5.7	1.3	x	-7.3	x	x
Nn1c(SCC(=O)Nc2cccc3ccccc23)nnc1-c1cc(-c2ccc(Cl)cc2)n[nH]1	x	-1.0	0.1	x	3.4	x	x
Cc1nnsc1NC(=O)OCc1ccc(Cl)cc1Cl	-2.3	10.3*	0.4	4.9	12.4	6.0	1.4
CCOc1cccc(C=NNc2nc(=O)cc(C(=O)OC)s2)c1O	x	-1.1	-0.1	x	-2.0	x	x
O=C1CCC[C@H]2C[C@H](NCc3ccc(Cl)c(C(F)(F)F)c3)CC[C@]23CCCN13	x	0.4	x	x	3.6	x	x
O=[N+]([O-])c1cc(-n2cnnn2)ccc1N1CCC(Cc2ccccc2)CC1	-0.8	11.9*	-0.2	8.7	26.4*	13.0	9.2*
CN(Cc1ccccc1)C(=O)OCc1cn(Cc2ccccc2F)nn1	x	0.8	0.6	x	-1.3	x	x
N#CCc1ccc(NS(=O)(=O)c2ccc(C3CCCCC3)cc2)cc1	-3.7	10.0*	0.1	30.0	15.5	24.0*	10.4*
O=C(C(=O)N1CCC(CNS(=O)(=O)c2ccc(F)cc2)CC1)c1cccs1	x	-4.5	0.4	x	-10.4	x	x
CCCc1ccc(Oc2c(-c3ccc(O)c(C)c3O)n[nH]c2C)cc1	9.7	9.0*	-0.3	-82.3	5.1	6.3	8.3
O=S(=O)(c1ccc(F)cc1)N1CCCc2nc(-c3ccc(Br)cc3)ccc21	x	-1.2	0.0	x	-6.9	x	x
COc1cc(/C=N/Nc2nc(C)cc(C)n2)ccc1OC(=O)c1ccco1	-4.5	-2.7	-0.3	-2.3	-7.9	x	x
Cc1ccc(CNC(=O)C(=O)NCC2OCCCN2S(=O)(=O)c2cccs2)cc1 (stereo not given)	9.6	10.5*	0.7	0.0	3.6	-2.0	0.1
CCc1ccc(NC(=O)COC(=O)/C=C/c2ccco2)cc1	0.5	11.3*	0.1	-1.6	4.7	1.6	4.3
SMILES	GRIN3A LBD mod	ADAM17 inh	proKLK7 act	FAS-TE inh	ADAM10 inh	ADAM10 ctr	ADAM17 confirm
O=C(Nc1ccc(Nc2ccccc2)cc1)c1ccc(Cl)cc1Cl	7.8	11.7*	-0.1	25.4	19.0	36.0*	25.1*
CCOc1ccc(N(CC(=O)Nc2cccc(C)c2)S(C)(=O)=O)cc1	1.4	9.0*	-0.6	0.8	9.3	0.1	1.9
O=C(N/N=C/c1cc(Br)c(O)c(Br)c1O)c1ccc2c(c1)OCCO2	2.6	-24.7	9.6	8.1	-63.8	x	x
Cc1ccc(S(=O)(=O)N2CCN(C(=O)COC(=O)/C=C/c3ccc([N+](=O)[O-])cc3)CC2)c(C)c1	-0.2	-3.3	-0.3	-6.6	-8.3	x	x
COc1ccccc1OCC(=O)O	-0.2	-1.1	-0.3	-7.4	8.5	x	x
N=C1/C(=C/c2cccn2CCOc2ccccc2)C(=O)N=C2SC=C(c3ccccc3)N12	23.3*	9.7*	-10.4	41.2	11.4	14.8	13.8*
O=C(Nc1ccc(S(=O)(=O)N2CCOCC2)cc1)c1ccc2c(c1)S(=O)(=O)c1ccccc1C2=O	1.6	-2.0	-0.1	-3.7	-3.0	x	x
O=C(OC(C(=O)Nc1ccc([N+](=O)[O-])cc1Br)c1ccccc1)c1ccccc1 (stereo not given)	-2.1	-1.6	-0.4	39.0	-0.1	x	x
Cc1nn(CCCC(=O)Nc2cc(Oc3ccccc3)cc([N+](=O)[O-])c2)c(C)c1[N+](=O)[O-]	8.9	11.6*	0.6	42.2	17.2	38.6*	19.5*
Fc1ccc(NCc2n[nH]c(=S)n2Cc2ccccc2)cc1	-0.5	11.4*	0.1	-2.3	15.5	10.6	8.6
CCc1ccc(/C=N/NC(=O)c2cc(-c3ccccc3OC)nc3ccccc23)s1	0.9	9.2*	-32.4	25.3	8.0	-29.9	5.4
COC(=O)CSc1nc2nc(-c3cccs3)cc(C(F)(F)F)c2c(=O)[nH]1	-1.1	-36.6	1.0	2.3	-123.8	x	x
CC(C)=CCc1c2c(c3occ(-c4ccc(O)c(O)c4)c(=O)c3c1O)C=CC(C)(C)O2	26.8*	11.2*	0.5	-4.9	6.9	13.0	7.6
C[C@@H]1CC=C[C@@H]2[C@H]1C(=O)N(Cc1ccccc1)[C@H]2c1cccc(Br)c1	-2.6	8.6*	0.0	26.6	2.3	15.7	10.4*
CC(=O)NC(Cc1ccccc1)P(=O)(O)O (stereo not given)	x	-0.4	0.1	x	-0.9	x	x
